# IL1B secr inh = inhibitors of inflammasome signaling (IL-1 beta secretion). THP-1 LPS/ATP IL-1B secretion, AlphaLISA, 16 h; active compounds read low. activity change, % at 57.5 µM. hit rate 4.7% among 360,000. AID 743279; in the data active means activity change below about -50%; inconclusive means mostly about -30% to -49%
#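 Secreted IL-1B measured by AlphaLISA bead assay after 16 h compound exposure of THP-1 cells; compounds (final up to 57.5 uM) added 1 h before LPS (250 ng/mL) and ATP (1.25 mM) stimulation; lower signal means less secretion.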
# DT40 TDP1 no CPT = qHTS for Inhibitors of human tyrosyl-DNA phosphodiesterase 1 (TDP1): qHTS in cells in absence of CPT | DT40 Tdp1-/- hTDP1 cells, no CPT, ATP luminescence, 48 h | Potency, µM (titrated, usually from 46.2 µM), for inactives: at the top dose activity change, negative = growth inhibition, most hits filed as inhibitors | hit rate 15% among 420,000 | AID 686978, 2013; further: potency means the concentration at half of the fitted maximal effect; nearly all actives have a fitted effect of over 55% in size
#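 Chicken DT40 Tdp1-/- cells stably complemented with human TDP1 were seeded at 400 cells/well with DMSO in place of 20 nM camptothecin. After compound pinning, cells grew at least 48 hr at 37 °C; viability read by CellTiter-Glo luminescence.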
# HT1080 IDH1KD tx = kills HT-1080 cells with IDH1 knockdown. hit rate 2% among 360,000. Potency, µM (highest dose often 46.1 µM), for inactives: at the highest dose activity, negative = toxicity, usual class: cytotoxic. HT-1080 IDH1 knockdown viability, ATP luminescence, 48 h;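 further: potency means the concentration at half of the fitted maximal effect; 0% = DMSO wells and -100% = cell-free medium wells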
#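 % activity derives from luminescence (CellTiter-Glo), normalised to DMSO and no-cell wells. HT-1080-IDH1KD cells, 750/well, had 48 h compound exposure at 37 °C.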
# DT40 TDP1 CPT = growth inhibition of DT40 Tdp1-/-;hTDP1 cells with camptothecin (screen for TDP1 inhibitors) | hit rate 12% among 420,000 | Potency, µM (top dose mostly 46.2 µM), for the others: at the top dose activity change, negative = growth inhibition, hits mostly inhibitors | chicken DT40 Tdp1-/-;hTDP1 cells + 20 nM CPT, ATP luminescence, 48 h; further: potency means the concentration at half of the fitted maximal effect; nearly all actives have a fitted effect of over 55% in size
#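 Cell growth measured by CellTiter-Glo luminescence after a minimum 48 h, 37 C compound exposure with 20 nM CPT in Tdp1-knockout DT40 cells stably expressing hTDP1, seeded 400/well; qHTS titration format.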
# HT1080NT lethal = kills 2HG-producing HT-1080-NT fibrosarcoma cells | hit rate 1.6% among 360,000 | AID 686970 | Potency, µM (series often up to 46.1 µM), inactives show at the top dose activity, negative = less viability, usual class: cytotoxic | HT-1080-NT fibrosarcoma viability, CellTiter-Glo ATP luminescence, 48 h;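 further: NT is the 2HG producing partner of a matched IDH1 knockdown line; potency means the concentration at half of the fitted maximal effect; 0% = DMSO-treated cells and -100% = media-only wells without cells; nearly all actives have a fitted effect of over 55% in size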
#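 Read-out is CellTiter-Glo luminescence after 10 minutes at room temperature, following 48 hours' compound treatment of HT-1080-NT cells (750 cells/well, RPMI, 5% FBS, 37 degrees C).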
# The depositor's hits bear a star; ? = inconclusive; · = no result shown; ! = not confirmed by another sample; [ ] = dose if it differs, or a comment. In the library only some 19% were active in any assay of this set; here they are far more common. Unless noted, the call rests on the fitted dose curve; in most records, active means well fitted curve in the direction sought with a large enough effect; inconclusive means small, poorly fitted or top-dose-only effect, or another doubt; inactive means no such curve, though single readings can be large; an effect the other way counts as inactive or inconclusive. Unless noted, on the % scale 0 is the no-effect control and ±100 the full control effect.
SMILES,IL1B secr inh,DT40 TDP1 no CPT,HT1080 IDH1KD tx,DT40 TDP1 CPT,HT1080NT lethal
CCc1ccc2nc(SCC(=O)N3CCCCC3)c(C#N)cc2c1,27.4,?,-13.7%,?,-1.2%
O=C1/C(=C/c2cccnc2)Oc2cc(OS(=O)(=O)c3ccccc3)ccc21,-6.4,15.8µM*,?,?,-16.4%
CCOc1ccc(NC(=O)CC2SC(=O)N(c3ccccc3)C2=O)cc1 (stereo not drawn),-2.1,2.91µM*,23.0%,1.16µM*,13.8%
Cc1ccc(C(=O)C(C)OC(=O)CCN2C(=O)C3C4C=CC(C5CC45)C3C2=O)cc1 (stereo not drawn),23.7,5.6%,12.8%,9.3%,1.9%
CCCc1c(C(=O)N/N=C(\C)c2ccc3c(c2)OCO3)nnn1-c1nonc1N,6.6,3.0%,7.1%,-8.2%,-0.2%
CCC(c1nnnn1C1CCCCC1)N(Cc1ccco1)Cc1cc2ccc(OC)cc2[nH]c1=O (stereo not drawn),-58.3*,16.4µM*,?,?,?
COc1ccc(-c2coc3c(C(=O)NCCc4ccccc4)cccc23)c(C)c1,-28.2,16.4µM*,?,16.4µM*,?
O=C(Nc1cccc(-c2csc(Nc3ccccc3)n2)c1)c1cc([N+](=O)[O-])cc(C(F)(F)F)c1,-22.0,?,-0.4%,?,-24.8%
Cn1c(NCc2ccco2)nc2c1c(=O)n(Cc1ccc(Cl)c(Cl)c1)c(=O)n2C,?,18.4µM*,-11.1%,?,6.4%
COc1cccc(C2C=C(c3ccc(C)c(C)c3)Nc3nnnn32)c1OC (stereo not drawn),·,3.66µM*,·,5.17µM*,·
CCc1c(C)nc2cc(-c3cc(OC)cc(OC)c3)nn2c1N1CCCC1,?,23.1µM*,?,29.1µM*,-9.7%
C=Cn1c(C(=O)O)ccc1-c1ccc(CC)cc1,0.0,2.2%,1.3%,-3.6%,27.3%
Cc1ccc(Cn2c(CNS(=O)(=O)c3ccc(F)c(Cl)c3)nc3cccnc32)cc1,·,-37.0%,·,-15.1%,·
CCN(CC)S(=O)(=O)c1ccc(N2CCOCC2)c(NC(=O)c2ccc3ccccc3c2)c1,8.0,20.6µM*,-2.5%,?,3.5%
O=C(CNCC1CCCO1)N1CCCc2ccccc21 (stereo not drawn),8.1,-22.1%,6.6%,2.3%,2.7%
COc1ccc(CN(C(=O)CSc2nnc(-c3ccc(F)cc3)o2)c2ccc(F)cc2)cc1,-17.5,20.6µM*,-6.9%,23.1µM*,1.4%
COc1cccc(/C(C#N)=C/c2c(-c3ccc(Cl)cc3)nc3c(C)cccn23)c1,-65.4*,18.4µM*,-16.9%,20.6µM*,-4.0%
Cc1ccc(NC(=O)C(=O)NCC(c2cccnc2)N2CCc3ccccc3C2)cc1 (stereo not drawn),·,16.4µM*,·,20.6µM*,·
CCNC(=O)C1(C)CCCN(C(=O)Cc2ccc(OC)c(OC)c2)C1 (stereo not drawn),3.5,-12.0%,5.7%,3.7%,18.4%
COc1cc(OC)c(NC(=O)COCc2cc(-c3cccs3)on2)cc1Cl,·,?,·,-14.9%,·
CN(Cc1ccccc1Cl)C(=O)CNC(=O)C12CC3CC(CC(C3)C1)C2,4.3,?,3.8%,20.6µM*,-0.3%[9.24 µM]
O/N=C/c1ccccc1OCc1ccccc1Cl,-27.3,-17.8%,-13.6%,1.0%,?
COCCn1c(CNC(=O)c2cc([N+](=O)[O-])ccc2Cl)nc2cccnc21,·,-14.8%,·,-22.0%,·
Cc1cc(C)cc(NC(=O)C2CCN(C(=O)c3cnn(-c4ccccc4)c3-n3cccc3)CC2)c1,·,14.6µM*,·,18.4µM*,·
COc1ccccc1CCNC(=O)c1ccc2c(c1)c(C)c(C)n2Cc1ccc(Cl)cc1,·,20.6µM*,·,23.1µM*,·
